Experimental data: PubChem BioAssay AID1985 (Southern Research Specialized Biocontainment Screening …, 2009)
Hit rate of the full screen: of about 2,300 compounds, about 1,000 (43%) were called active. No rule for the calls is given here. So high a share suggests a set chosen from earlier hits. Some of the results follow. Results with a measured potency or affinity are listed apart.

Test: modified counter assay using GFP fluorescence, PhoP regulon inhibitor project, dose response (AID 1985)
Conditions: S. Typhi, 4 h; series mostly up to 150 µM

Row | SMILES | outcome
1 | CCC(=O)N(Cc1cc2cc(OC)ccc2[nH]c1=O)c1ccc(C)cc1C | inactive
2 | O=C(CCS(=O)(=O)c1ccccc1)Nc1ccc2c(c1)C(=O)NC2=O | inactive
3 | Cc1ccc2nsnc2c1S(=O)(=O)NCc1ccc2c(c1)OCO2 | inactive
4 | c1cncc(CSc2ccc(-c3cccs3)nn2)c1 | inactive
5 | c1ccc2c(c1)CCN(c1nc3ccccc3n3cnnc13)C2 | inactive
6 | COc1ccc2c(c1OC)C(=O)N(c1ccc(C)cc1)C2=O | inactive
7 | Cc1cc(C(F)F)n2nc(C(=O)Nc3cc(C)on3)nc2n1 | inactive
8 | Cc1[nH]nc2c1C(C1CC=CCC1)C(C#N)=C(N)O2 (configuration not stated) | inactive
9 | CC1(C)CC(=O)C2=C(C1)N(c1ccc(F)cc1)C(=O)CC2c1ccsc1 (configuration not stated) | inactive
10 | COc1ccc(-n2c3c(cc(C(=O)Nc4cccc(C)n4)c2=O)C(=O)CC(C)(C)C3)cc1 | inactive
11 | CCc1ccc(NC2=NCCCS2)cc1 | inactive
12 | CCCCN(C)C(=O)c1ccc(S(=O)(=O)N2CCOCC2)cc1 | inactive
13 | CSc1ccc(NC(=O)C(C)N2CCN(C)CC2)cc1 (configuration not stated) | inactive
14 | Cc1cc(C)c2c(=O)[nH]c(SCC(=O)N3CCCCC3)nc2n1 | inactive
15 | CCCCC(=O)Nc1ccc2c(c1)C(=O)NC2=O | inactive
16 | Nc1nc(SCC(=O)Nc2ccc3c(c2)CCC3)n[nH]1 | inactive
17 | CC(C)c1c(O)nc(SCC(=O)N2CCOCC2)[nH]c1=O | inactive
18 | CCCC1(c2ccccc2)NC(=O)N(CC(=O)Nc2cc(S(=O)(=O)N3CCOCC3)ccc2Cl)C1=O (configuration not stated) | inactive
19 | CN1Cc2ccccc2N(CC(=O)NCc2ccccc2)C1=O | inactive
20 | O=C(CC1(O)C(=O)Nc2ccc(Br)cc21)c1ccc2c(c1)OCO2 (configuration not stated) | inactive
21 | CCn1c(=N)n(CC(=O)c2ccc(OC)cc2)c2ccccc21 | inactive
22 | CCOC(=O)CNC(=O)Cn1c(C)cc2ccccc2c1=O | inactive
23 | O=C(CN(Cc1ccco1)C(=O)CNS(=O)(=O)c1ccc(Cl)cc1)NCc1ccc(F)cc1 | inactive

Row | SMILES | outcome
24 | CCN1CCN(CC(=O)Nc2ccc(C)c(Br)c2)CC1 | inactive
25 | CS(=O)(=O)N(CCc1ccccc1)CC(=O)Nc1ccc2c(c1)OCO2 | inactive
26 | CCN(CC)CCn1nc(C)nc1-c1ccccc1O | inactive
27 | Nc1nc(N2CCN(c3ccccn3)CC2)nc2ccccc12 | inactive
28 | Cc1ccc(NC2=NCCCS2)cc1Cl | inactive
29 | CCc1nc(SCC(=O)Nc2ccc(N(C)C)cc2)c2ccccc2n1 | inactive
30 | Clc1ccc(Nc2nc(C3CC3)cs2)cc1 | inactive
31 | c1ccc2oc(-c3ccc(Nc4nc(N5CCCCC5)nc(N5CCOCC5)n4)cc3)nc2c1 | inactive
32 | C/C(=N\Nc1ccc(C)c(Cl)c1)c1cccnc1 | inactive
33 | O=C(CN1C2=NCCN2c2ccccc21)c1ccc2c(c1)OCO2 | inactive
34 | CN(C)C(/C=C/Nc1ccc(F)cc1F)=C(C#N)C#N | inactive
35 | CCOc1ccc(NC(=O)CN(C)C(=O)c2ccccc2CCc2ccccc2)cc1OCC | inactive
36 | CC(C)CC(=O)Nc1ccc(-c2cn3cccnc3n2)cc1 | inactive
37 | CCOc1ccc(NC(N)=O)cc1 | inactive
38 | CCOc1ccc(-c2nc(N)ncc2-c2ccccc2)c(O)c1 | inactive
39 | Cc1ccc(Cn2c(=N)c(C(=O)NCc3ccco3)cc3c(=O)n4ccccc4nc32)cc1 | inactive
40 | CCn1cnc2cc(NCc3ccc(Br)cc3)ccc21 | inactive
41 | NC(=O)CN1N=C(c2cc(Cl)sc2Cl)CSC1=O | inactive
42 | CN1C(=O)c2ccc(NC(=O)C3CCCCC3)cc2C1=O | inactive
43 | COc1ccc(C(=O)Nc2cc3c(cc2OC)CCCC3)cc1Br | inactive
44 | CCCCN(CCCC)CCNC(=O)CSCc1ccc(C)cc1 | inactive
45 | COCc1[nH]nc2c1C(c1ccc(OC)cc1)C(C#N)=C(N)O2 (configuration not stated) | inactive
46 | COc1ccccc1NC(=O)Cn1cnc2c(nnn2-c2ccc(C)cc2)c1=O | inactive

Row | SMILES | outcome
47 | COc1cccc(/C=N/NC(=O)CNC(=O)CCc2ccccc2)c1O | inactive
48 | COc1cccc(/C=N/NC(=O)CO/N=C(\C)c2cccs2)c1OC | inactive
49 | CCCCn1cnc2cc(NCc3cccc(OC)c3O)ccc21 | inactive
50 | Cc1ccc(C)c2[nH]c(=O)c(CN(Cc3cccnc3)C(=S)NCc3ccco3)cc12 | inactive
51 | C=CCn1c(NC(C)c2cc(Cl)ccc2O)nc2ccccc21 (configuration not stated) | inactive
52 | COc1ccc(C2=NN3C(=O)c4c(ccc(OC)c4OC)C3C2)cc1 (configuration not stated) | inactive
53 | O=C(NCc1cccnc1)c1ccc(Cl)cc1[N+](=O)[O-] | inactive
54 | O=C(NCc1cccnc1)C1c2ccccc2C(=O)N1Cc1ccccc1 (configuration not stated) | inactive
55 | C=C(C)Cn1c(-c2ccc(OC)cc2)nc2ccccc21 | inactive
56 | COC(=O)Cn1c(=O)c(C)nc2ccccc21 | inactive
57 | Clc1ccc(Cn2cc(Br)cn2)cc1Cl | inactive
58 | COc1ccc(N2CCN(C(=O)c3cc4c(s3)-c3ccccc3S(=O)(=O)C4)CC2)cc1 | inactive
59 | CCCC(=O)Nc1c2c(nn1-c1ccc(C)cc1C)CSC2 | inactive
60 | CN(C)C(=O)COC(=O)/C=C/c1ccccc1[N+](=O)[O-] | inactive
61 | Oc1ccc(C2NCc3ccccc3-n3cccc32)cc1Cl (configuration not stated) | inactive
62 | COC(=O)C(NC(C)=O)(Nc1nc2c(s1)CCCC2)C(F)(F)F (configuration not stated) | inactive
63 | CCN1CCN(CCCNC(=O)c2ccc(/C=C3/Sc4ccccc4N(Cc4ccccc4F)C3=O)cc2)CC1 | inactive
64 | CCN1CCN(CCNC(=O)c2ccc(/C=C3/Sc4ccccc4N(Cc4cccc(C)c4)C3=O)cc2)CC1 | inactive
65 | S=C1NCN(C2CCCCC2)CN1c1ccccc1 | inactive
66 | CC(=O)C1C(c2ccc(OC(F)F)cc2)NC(=O)NC1(O)C(F)(F)F (configuration not stated) | inactive
67 | COc1ccc(C2C3=C(CC(C)(C)CC3=O)Nc3cc4c(cc32)OCO4)cc1 (configuration not stated) | inactive
68 | CCc1nc(C)ccc1OCC(=O)N(CC)CC | inactive
69 | CCc1nc(C)ccc1OCC(=O)NCCCN(C)C | inactive

Row | SMILES | outcome
70 | Cc1cc(C)n(/N=C/c2cc(Cl)cc(Cl)c2O)c(=O)c1 | inactive
71 | CC1CCN(C(=O)C2CCCN(S(C)(=O)=O)C2)CC1 (configuration not stated) | inactive
72 | NC(=O)c1ccc[n+](CC(=O)c2cccc([N+](=O)[O-])c2)c1 | inactive
73 | Cc1ccc(C(=O)Nc2ccc3c(c2)ncn3C)cc1 | inactive
74 | COc1ccc(/C=N/NC(=O)c2cccnc2)c(C(=O)O)c1OC | inactive
75 | COc1cccc(/C=N/NC(=O)CNC(=O)COc2cccc(C)c2)c1O | inactive
76 | CCCC1=C(C(=O)OCC)C(c2ccc(O)cc2)n2ncnc2N1 (configuration not stated) | inactive
77 | O=C(CCc1nc2ccccc2s1)NC1CCOC1=O (configuration not stated) | inactive
78 | COc1ccc(CCNC(=O)CSc2ccc(-c3ccncc3)nn2)cc1 | inactive
79 | COC(=O)c1ccc(NC(=O)CO/N=C2\CCCc3nonc32)cc1 | inactive
80 | Cc1ccc2cc(-c3noc(C4CCCO4)n3)c(=O)[nH]c2c1 (configuration not stated) | inactive
81 | CC(C)c1ccc2oc(=O)cc(CN3CCN(c4ccc(F)cc4)CC3)c2c1 | inactive
82 | Cc1ccc(NC(=O)COc2ccccc2CNC(C)(C)CC(C)(C)C)cc1 | inactive
83 | Cc1ccc(NC(=O)Cc2ccc(F)cc2)cc1 | inactive
84 | c1ccc2c(c1)C(=NC1CCCCC1)NC2=NC1CCCCC1 | inactive
85 | Cc1nn(-c2cc(N3CCNCC3)ccc2[N+](=O)[O-])c(=O)c2ccccc12 | inactive
86 | Cc1cc(N2CCCCC2)c(F)cc1[N+](=O)[O-] | inactive
87 | CCN(CC(=O)Nc1ccc(C(=O)OC)cc1)C1CCCCC1 | inactive
88 | Cc1ccc(N2C(=O)[C@@H]3[C@H](C2=O)[C@H]2C=CC=NN2[C@@H]3C(=O)Nc2ccc(Cl)cc2)cc1 | inactive
89 | COC(=O)c1cccc(C(=O)N2CCCC(CCC(=O)N(C)CCc3ccccn3)C2)c1 (configuration not stated) | inactive
90 | C[C@@H](CO)NC(=O)c1ccc2c3n(nc2c1)-c1ccc(Cl)cc1CO3 | inactive
91 | Clc1ccc2c(NCc3ccccn3)ccnc2c1 | inactive
92 | CCCCCc1nc2c(c3c1CCCC3)CCCC2 | inactive

Row | SMILES | outcome
93 | N=C1c2ccccc2CN1c1ncccn1 | inactive
94 | CCCN1CCC(NCc2cn(C)nc2-c2ccc(Oc3ccccc3)cc2)CC1 | inactive
95 | CN(C)CCNC(=O)/C(=C/c1ccc(-c2ccc(Cl)cc2)o1)NC(=O)c1ccccc1 | inactive
96 | O=C(N/N=C/c1ccc(-c2ccc(Br)cc2)o1)c1ccc2c(c1)OCO2 | inactive
97 | CN(C)CCCNC(=O)c1ccc(-c2nc(-c3ccc(Cl)cc3)cs2)cc1 | inactive
98 | CCOC(=O)COn1c(=O)c(-c2cccs2)[n+]([O-])c2ccccc21 | inactive
99 | O=C(O)C1CCCCC1C(=O)NCCc1ccncc1 (configuration not stated) | inactive
100 | C#CCOCCOCCOCCNc1nc(N2CCN(C(=O)CCCCCCCCCCNC(=O)[C@@H](CCSC)n3cc(CCO)nn3)CC2)nc(N2CCN(C(=O)CCCCCCCCCCNC(=O)[C@H]([C@@H](C)CC)n3cc(CCCCN=C(N)N)nn3)CC2)n1 | inactive
101 | Cn1c(=O)c2c(nc(Br)n2CCSc2nc3ccccc3o2)n(C)c1=O | inactive
102 | CC(=O)c1cccc(CN2CCN(C3CCCC3)C(CCO)C2)c1 (configuration not stated) | inactive
103 | Cc1ccc(S(=O)(=O)NC(C)(C)CSc2nnc(N)s2)cc1 | inactive
104 | CCc1ccccc1NC(=S)N(Cc1cccc(C)c1)c1cccnc1 | inactive
105 | CC1(C)CC(N2CCN(C(c3ccccc3)c3ccccc3)CC2)=CC(=[N+]2CCCCC2)C1 | inactive
106 | CN1CCN(C(=O)c2cc(-c3cccc(Cl)c3)on2)CC1 | inactive
107 | CCn1c(-c2cccc(Br)c2)n[nH]c1=S | inactive
108 | CC(=O)c1sc2nc(=O)c(C)nn2c1C | inactive
109 | Cc1ccc(C(=O)N2C(=S)C(c3ccc(F)cc3)=NC23CCN(C)CC3)cc1 | inactive
110 | COc1ccc(N=Cc2c(O)n(CC3CCCO3)c(=O)[nH]c2=O)cc1 (configuration not stated) | inactive
111 | CC(=O)c1c(C)nc(-c2cccc([N+](=O)[O-])c2)n1O | inactive
112 | COc1cc(C)nc(N2CCCC(C(=O)NCC(C)C)C2)n1 (configuration not stated) | inactive
